Assay outcomes: PubChem, National Center for Advancing Translational Sciences (NCATS)
Only some compounds are listed: those with a hit (about 1.4% of all), similar ones and a draw of the others.
Chronic BCR inh = qHTS Assay to Find Inhibitors of Chronic Active B-Cell Receptor Signaling | ABC-DLBCL IkBa-CBG/CBR reporter, luminescence ratio, 4 h | Potency, µM (titrated, usually from 46.1 µM), inactives show at the top dose activity change, negative = inhibition, usual class: inhibitors | 340,000 tested, 0.05% active; active means well fitted inhibition curve with a large enough effect in the signal ratio, with a control signal flat, not every such curve was filed as active; inconclusive means small, poorly fitted or top-dose-only effect, or effect the other way, or a change in a side signal; the % refers to the signal ratio;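 further: potency means the concentration at half of the fitted maximal effect; plate controls were basal doxycycline-induced cells for no effect and cells given 10 µM MG132 for full effect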
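TMD8 human ABC-DLBCL cells with doxycycline-inducible IκBα–green luciferase fusion and unfused red luciferase, in 0.5% FBS medium; compounds up to 46 uM, 4 h at 37C. Green/red luminescence ratio, filter-overlap corrected, fitted to concentration-response curves.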
N370S GC mod = qHTS Assay for Inhibitors and Activators of N370S glucocerebrosidase as a Potential Chaperone Treatment of Gaucher Disease; AID 2101, 2009; Lysosomal acid glucosylceramidase (Homo sapiens), P04062; 330,000 tested, 0.092% active; N370S GC spleen homogenate, 4MU-glucoside fluorescence; Potency, µM (series often up to 59.4 µM), inactives show at the top dose activity change, negative = inhibition, actives largely listed as inhibitors;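 further: potency means the concentration at half of the fitted maximal effect; 0% = full enzyme activity and -100% = no enzyme basal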
IL-2 act = qHTS of IL-2 Activators | IL-2 activation reporter assay, cell-based qHTS; stimulated with anti-CD3/CD4/CD28 beads; in transgenic mouse T cells | activation, % (series mostly up to about 46 µM) | 360,000 tested, 0.065% active | AID 652025, 2013; in the data active means activation above about 50%; inconclusive means mostly about 30% to 49%; further: 0% is about no effect
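Readout: EGFP and DsRed signals by fluorescent plate cytometry. Unstimulated transgenic mouse T cells received compound 60 min before antibody-bead stimulation, then incubated 18 h at 37 degrees C.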
Integrin act MD = qHTS for Activators of Integrin-Mediated Alleviation for Muscular Dystrophy. alpha7betagal myoblasts, beta-gal FDG fluorescence, 48 h. Potency, µM (highest dose often 38.3 µM), for the others: at the highest dose activation, usual class: activators. 350,000 tested, 0.064% active. AID 624291, 2012;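 further: potency means the concentration at half of the fitted maximal effect; 100% = response of the positive control SU9516; nearly all actives have a fitted effect of over 60% in size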
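Alpha7betagal+/- myoblasts (passage 13) were plated 16-24 hr, then exposed to compounds (1:260 dilution of DMSO stock) for 48 hours at 37C. After MPER lysis, β-galactosidase reporter activity was read as FDG fluorescence (ex 480/em 540) after 30 minutes.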
Nrf2 ARE act = qHTS of Nrf2 Activators; AREc32 ARE-luciferase reporter (MCF7-derived line), luminescence, 24 h; Potency, µM (series often up to 46.1 µM), for inactives: top-dose activation, actives largely listed as activators; 410,000 tested, 0.31% active; AID 624171, 2012; further: potency means the concentration at half of the fitted maximal effect; % of control where 0% means no effect; nearly all actives have a fitted effect of over 65% in size
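Luminescent ARE reporter assay in AREc32_Fluc cells: overnight plating at 37 deg C, 24 hr compound incubation, Steady-Glo added, 30 min RT before reading.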
BRCA1 expr up = qHTS Assay to Identify Small Molecule Activators of BRCA1 Expression; MCF7-BRCA1-FFLuc reporter, luminescence, 48 h; response scale: scaled: vehicle 0%, 10 µM genistein 100%; Potency, µM (top dose mostly 46.1 µM), inactives show top-dose activation, usual class: activators; 380,000 tested, 1.1% active; AID 624202, 2012; further: potency means the concentration at half of the fitted maximal effect; nearly all actives have a fitted effect of over 80% in size
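Luminescence from a BRCA1-driven firefly luciferase in MCF7 cells was the read-out, taken 15 min after substrate addition following 48 h compound exposure at 37 °C. Data were normalized to a 10 microM genistein control and DMSO vehicle.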
* = called active by the depositor; ! = not active in a repeat. Unless noted, the call rests on the fitted dose curve; in most records, active means well fitted curve in the direction sought with a large enough effect; inconclusive means small, poorly fitted or top-dose-only effect, or another doubt; inactive means no such curve, though single readings can be large; an effect the other way counts as inactive or inconclusive.

CCC(=O)Nc1ccc(-c2nnc(SCc3ccccc3)n2C)cc1 was read as BRCA1 expr up 6%.
`Cc1cccc(-c2cnc3cccnn23)c1` gave IL-2 act 0, Nrf2 ARE act 1% and BRCA1 expr up inconclusive.
Screening Cc1cc(C(=O)COC(=O)c2ccco2)c(C)n1Cc1ccco1 returned Chronic BCR inh 0%, N370S GC mod -7%, IL-2 act 2, Integrin act MD -39%, Nrf2 ARE act 0% and BRCA1 expr up 70%.
For O=C(NCc1ccccc1)c1cnc2n(c1=O)CCS2 the results were Chronic BCR inh 3%, N370S GC mod 15%, IL-2 act 0, Integrin act MD -5%, Nrf2 ARE act 1% and BRCA1 expr up 37%.
`O=C(CSC1=Nc2ccccc2C2CC=NN12)Nc1ccc2c(c1)OCO2` (centres undefined) gave Chronic BCR inh -16%, N370S GC mod inconclusive, IL-2 act -3, Integrin act MD 0%, Nrf2 ARE act -2% and BRCA1 expr up -48%.
For O=C(O)c1cnn(-c2nc(-c3ccc(Br)cc3)cs2)c1C(F)(F)F the results were Chronic BCR inh -18%, N370S GC mod inconclusive, IL-2 act 0, Integrin act MD -14%, Nrf2 ARE act 2% and BRCA1 expr up 5µM*.
`Nc1nc(N)nc(-c2cccc(Br)c2)n1` gave IL-2 act 0, Integrin act MD 24%, Nrf2 ARE act 5% and BRCA1 expr up 13µM*.
Screening CCOc1ccc(OCCn2nnc3ccccc3c2=O)cc1 returned Chronic BCR inh -18%, N370S GC mod -3%, IL-2 act -3, Integrin act MD inconclusive, Nrf2 ARE act 7% and BRCA1 expr up 1µM*.
`CCn1nc(C(=O)Nc2cccc3ccccc23)c(Cl)c1Cl` gave Chronic BCR inh 6%, N370S GC mod 15%, IL-2 act -3, Integrin act MD 9%, Nrf2 ARE act 7.1µM* and BRCA1 expr up -95%.
Screening Cc1ccc(NP(=O)(Nc2ccc(C)cc2)Nc2ccc(C)cc2)cc1 returned Chronic BCR inh -3%, N370S GC mod 14%, IL-2 act -3, Integrin act MD 3.2µM*, Nrf2 ARE act 2% and BRCA1 expr up -9%.
For CCN(CC1CCCO1)C(=O)c1cc(COc2cc(C)c(Cl)c(C)c2)on1 (centres undefined) the results were Chronic BCR inh -5%, N370S GC mod -14%, IL-2 act -1, Integrin act MD 4%, Nrf2 ARE act 3% and BRCA1 expr up 6.3µM*.
`COc1ccc(CN(Cc2ccccc2)C(=O)c2ccno2)cc1COc1ccc(NC(C)=O)cc1` gave BRCA1 expr up 21%.
`CN=Cc1nc(-c2ccccc2)oc1O` gave Chronic BCR inh inconclusive, N370S GC mod -9%, IL-2 act -1, Integrin act MD 21%, Nrf2 ARE act 0% and BRCA1 expr up inconclusive.
For COC(=O)[C@]1(C)N[C@H](CN(C)S(=O)(=O)c2ccc(-c3ccccc3)cc2)[C@@H]2C(=O)N(C)C(=O)[C@@H]21 the results were Chronic BCR inh 0%, IL-2 act 1, Integrin act MD -5%, Nrf2 ARE act -1% and BRCA1 expr up -1%.
Screening NC(=O)c1ccccc1OCC(=O)N1CCC(Cc2ccccc2)CC1 returned Chronic BCR inh -2%, IL-2 act 0, Integrin act MD -8%, Nrf2 ARE act 0% and BRCA1 expr up -25%.
Screening CC(=O)c1ccc(OCc2cc(C(=O)N3CCN(c4ccccc4)CC3C)no2)cc1 (centres undefined) returned Chronic BCR inh 1%, N370S GC mod 1%, IL-2 act -4, Integrin act MD 18%, Nrf2 ARE act 2% and BRCA1 expr up inconclusive.
For O=C(NCC1CCCO1)c1cc(-c2ccccc2F)no1 (centres undefined) the results were Chronic BCR inh inconclusive, N370S GC mod 2%, IL-2 act 1, Integrin act MD -6%, Nrf2 ARE act inconclusive and BRCA1 expr up 13µM*.
Screening O=C(Nc1nc2ccc(Cl)cc2s1)c1ccco1 returned Chronic BCR inh inconclusive, N370S GC mod 2%, IL-2 act 0, Integrin act MD 2%, Nrf2 ARE act inconclusive and BRCA1 expr up inconclusive.
`O=Cc1ccc(-c2c(-c3ccccc3)oc3c2C(OCCCCO)CCC3)o1` (centres undefined) gave IL-2 act -1, Nrf2 ARE act 19% and BRCA1 expr up 11%.
Screening Cc1ccc(NC(=O)c2ccc([N+](=O)[O-])cc2Cl)nc1 returned Chronic BCR inh -1%, N370S GC mod 6%, IL-2 act -4, Integrin act MD 36%, Nrf2 ARE act 3% and BRCA1 expr up 1.1µM*.
`CCOC(=O)c1ccc(NC(=O)c2ccccc2)cc1` gave Chronic BCR inh inconclusive, N370S GC mod 0%, IL-2 act 0, Integrin act MD 16%, Nrf2 ARE act 1% and BRCA1 expr up 2.8µM*.
O=C(O)CCC(=O)Nc1sc2c(c1C(=O)Nc1ccccc1)CCCCC2 was read as Chronic BCR inh 18%, N370S GC mod -3%, IL-2 act -3, Integrin act MD 17%, Nrf2 ARE act 14µM*! and BRCA1 expr up -41%.
O=C(CN1CCOCC1)Nc1ccc(-c2nc3ccccc3[nH]2)cc1 was read as Chronic BCR inh 5%, N370S GC mod 0%, IL-2 act -1, Integrin act MD 7%, Nrf2 ARE act 3% and BRCA1 expr up 11µM*.
CCOc1ccccc1O[C@H](c1ccccc1)[C@H]1CNCCO1 was read as Chronic BCR inh 3%, N370S GC mod -8%, IL-2 act 0, Nrf2 ARE act 0% and BRCA1 expr up 20%.
Screening CNc1ncnc2sc(-c3ccccc3)cc12 returned Chronic BCR inh 7%, N370S GC mod -2%, IL-2 act 0, Integrin act MD 20%, Nrf2 ARE act 13% and BRCA1 expr up -11%.
For N#C/C(=N\Nc1ccccc1)C(=N)N1CCCCCC1 the results were Chronic BCR inh -3%, N370S GC mod -16%, IL-2 act 0, Integrin act MD -20%, Nrf2 ARE act 0% and BRCA1 expr up 2.5µM*.
